Results taken from the supplement of paper PMC10849652.
The full data set covers some 7,900 targets. This sample favours those with a hit. About 0.6% of all pairs of compound and target were hits.

Experiments:
Assay in all cases: log2 fold change, soluble protein after heating vs DMSO (PISA); higher = thermal stabilisation; K562 cells, 10 uM, 30 min; active = over 0.2 and 3.5 SD of the protein, either way, in both replicates (recomputed)
[1] = compound: CC(=O)c1cnc2ccc(-c3cc(Cl)c(O)c(Cl)c3)nc2c1N[C@H]1CC[C@H](CN(C)C)CC1
In short: (§1)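 K562 cells at 2×10^6 cells/mL were exposed to 10 μM compound for 30 min, then aliquots were heated for 3 min across 48°C-58°C, pooled, and extracted in PBS containing 0.5% NP-40 at 4°C. The supernatant after 21,000xg for 90 min was taken as soluble protein and measured by TMTpro 16plex LC-MS/MS with channel sums equalised. Thermal stability is reported relative to control samples, with values from duplicates. Fold changes are given on a log2 scale.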

[2] = compound: CC(C)(O)CC(=O)NCCn1ccc2ncnc(Nc3ccc(Oc4cccc(C(F)(F)F)c4)c(Cl)c3)c21
In short: as §1

[3] = compound: CC1=C(C(CC(=O)N1)C2=CC=C(C=C2)C(F)(F)F)C(=O)NC3=C(C=C4C(=C3)C=NN4)F
In short: as §1

[4] = compound: CC1=C(C2=C(C=C1)C(=O)C3=CC=CC=C3N2CCCN)C
In short: as §1

ibrutinib = compound: C=CC(=O)N1CCC[C@@H](n2nc(-c3ccc(Oc4ccccc4)cc3)c3c(N)ncnc32)C1 [ibrutinib]
In short: as §1

ralimetinib = compound: CC(C)(C)Cn1c(N)nc2ccc(-c3[nH]c(C(C)(C)C)nc3-c3ccc(F)cc3)nc21 [ralimetinib]
In short: as §1

[5] = compound: CC(C)C[C@@H](C=O)NC(=O)[C@H](CC(C)C)NC(=O)[C@H](CC(C)C)NC(=O)OCc1ccccc1
In short: as §1

[6] = compound: CC(C)C1=C2N=C(C=C(N2N=C1)NCC3=CC=CC=C3)NCCCCCCN
In short: as §1

IRAK-1-4 Inhibitor I = compound: C1COCCN1CCN2C3=CC=CC=C3N=C2NC(=O)C4=CC(=CC=C4)[N+](=O)[O-] [IRAK-1-4 Inhibitor I]
In short: as §1

pinometostat = compound: CC(C)N(C[C@H]1O[C@@H](n2cnc3c(N)ncnc32)[C@H](O)[C@@H]1O)[C@H]1C[C@@H](CCc2nc3cc(C(C)(C)C)ccc3[nH]2)C1 [pinometostat]
In short: as §1

Measured: log2 fold change

COMMD3-BMI1 (UniProt R4GMX3)
inactive: [1] 0.055 | [2] -0.003 | [3] 0.028 | [4] -0.071

CRTC3 (UniProt Q6UUV7)
Sequence of UniProt Q6UUV7 (Q6UUV7 whole entry, looked up): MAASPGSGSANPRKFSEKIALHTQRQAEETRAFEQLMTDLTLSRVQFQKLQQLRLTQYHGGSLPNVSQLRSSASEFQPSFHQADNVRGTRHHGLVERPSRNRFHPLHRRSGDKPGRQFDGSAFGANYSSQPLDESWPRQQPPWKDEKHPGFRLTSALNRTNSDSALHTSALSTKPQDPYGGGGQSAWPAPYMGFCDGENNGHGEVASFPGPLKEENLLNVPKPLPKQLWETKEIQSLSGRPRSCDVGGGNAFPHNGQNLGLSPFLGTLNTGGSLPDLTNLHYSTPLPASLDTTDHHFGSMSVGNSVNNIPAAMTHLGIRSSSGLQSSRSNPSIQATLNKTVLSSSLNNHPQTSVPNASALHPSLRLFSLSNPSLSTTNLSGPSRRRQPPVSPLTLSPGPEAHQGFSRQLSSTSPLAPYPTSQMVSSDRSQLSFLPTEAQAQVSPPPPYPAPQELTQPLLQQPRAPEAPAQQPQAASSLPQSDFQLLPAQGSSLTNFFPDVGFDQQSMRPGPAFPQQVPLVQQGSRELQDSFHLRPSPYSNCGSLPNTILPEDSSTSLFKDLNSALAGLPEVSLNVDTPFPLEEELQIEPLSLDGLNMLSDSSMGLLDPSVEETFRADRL
inactive: ibrutinib -0.035 | ralimetinib 0.048 | [2] -0.104 | [5] 0.042 | [4] 0

CS (UniProt F8VU34)
inactive: ibrutinib -0.137

CNN3 (UniProt Q15417)
Sequence of UniProt Q15417 (Q15417 whole entry, looked up): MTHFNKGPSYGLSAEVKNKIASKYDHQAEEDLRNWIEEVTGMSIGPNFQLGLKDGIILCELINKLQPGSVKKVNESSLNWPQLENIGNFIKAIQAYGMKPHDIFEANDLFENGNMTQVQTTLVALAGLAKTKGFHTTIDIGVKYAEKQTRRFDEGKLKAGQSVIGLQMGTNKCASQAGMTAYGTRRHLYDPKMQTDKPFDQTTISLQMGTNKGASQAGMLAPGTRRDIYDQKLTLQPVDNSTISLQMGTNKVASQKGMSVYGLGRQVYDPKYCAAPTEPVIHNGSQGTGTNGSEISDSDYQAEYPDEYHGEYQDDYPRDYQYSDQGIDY
inactive: ibrutinib -0.067 | [1] -0.007 | [2] -0.138 | [6] -0.17 | [3] 0.058 | [4] 0.012

CLN8 (UniProt Q9UBY8)
Sequence of UniProt Q9UBY8 (Q9UBY8 whole entry, looked up): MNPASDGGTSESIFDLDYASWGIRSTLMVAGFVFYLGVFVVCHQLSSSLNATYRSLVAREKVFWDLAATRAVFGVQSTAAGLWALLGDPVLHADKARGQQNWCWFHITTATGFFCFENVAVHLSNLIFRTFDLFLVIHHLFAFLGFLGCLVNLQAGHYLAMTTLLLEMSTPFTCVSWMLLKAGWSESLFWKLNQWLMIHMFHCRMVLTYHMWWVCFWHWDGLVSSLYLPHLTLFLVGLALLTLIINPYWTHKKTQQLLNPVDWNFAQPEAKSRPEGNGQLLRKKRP
inactive: [1] -0.164 | ralimetinib 0.643 | [6] 0.017 | [5] 0.139 | [3] 0.043 | [4] 0.138

C5orf30 (UniProt Q96GV9)
inactive: [2] 0.059 | [4] -0.284
active: [1] -0.917

CKS2 (UniProt P33552)
Sequence of UniProt P33552 (P33552 whole entry, looked up): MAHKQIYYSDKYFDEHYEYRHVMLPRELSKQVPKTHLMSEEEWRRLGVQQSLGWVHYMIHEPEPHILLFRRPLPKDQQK
inactive: ibrutinib -0.087 | [1] -0.168 | [3] 0.047 | [4] -0.058

CCNDBP1 (UniProt O95273)
inactive: ibrutinib -0.184 | [1] 0.071 | ralimetinib 0.168 | [6] -0.077 | [5] -0.027 | [3] 0.166 | [4] -0.166

CFAP58 (UniProt Q5T655)
inactive: ralimetinib -0.04 | [5] -0.035

CRLS1 (UniProt Q9UJA2)
Sequence of UniProt Q9UJA2 (Q9UJA2 whole entry, looked up): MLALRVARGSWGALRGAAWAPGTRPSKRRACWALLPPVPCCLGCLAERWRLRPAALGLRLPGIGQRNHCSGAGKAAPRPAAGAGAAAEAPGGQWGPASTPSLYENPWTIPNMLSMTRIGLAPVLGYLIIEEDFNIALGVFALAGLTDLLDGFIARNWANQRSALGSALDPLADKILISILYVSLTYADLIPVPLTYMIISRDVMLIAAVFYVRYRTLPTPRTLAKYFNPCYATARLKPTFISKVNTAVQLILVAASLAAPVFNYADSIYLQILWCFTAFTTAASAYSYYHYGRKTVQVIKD
inactive: IRAK-1-4 Inhibitor I -0.03 | [6] 0.036 | pinometostat -0.071 | [3] -0.032 | [4] -0.005

CDK19 (UniProt Q9BWU1)
Sequence of UniProt Q9BWU1 (Q9BWU1 whole entry, looked up): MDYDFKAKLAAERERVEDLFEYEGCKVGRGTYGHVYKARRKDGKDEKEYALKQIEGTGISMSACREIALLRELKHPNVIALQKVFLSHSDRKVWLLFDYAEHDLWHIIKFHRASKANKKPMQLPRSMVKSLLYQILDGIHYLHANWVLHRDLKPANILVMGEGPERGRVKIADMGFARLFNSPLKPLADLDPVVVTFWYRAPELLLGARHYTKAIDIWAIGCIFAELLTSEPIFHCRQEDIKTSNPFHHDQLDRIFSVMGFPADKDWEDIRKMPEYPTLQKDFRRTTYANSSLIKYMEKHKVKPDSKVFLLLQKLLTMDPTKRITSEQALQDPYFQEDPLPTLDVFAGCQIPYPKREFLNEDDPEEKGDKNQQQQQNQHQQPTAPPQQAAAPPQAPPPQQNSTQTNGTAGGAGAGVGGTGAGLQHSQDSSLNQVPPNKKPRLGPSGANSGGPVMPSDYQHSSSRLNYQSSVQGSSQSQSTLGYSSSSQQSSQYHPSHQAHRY
active: [1] 0.541
inactive: ralimetinib -0.133 | [2] -0.02 | [6] 0.222 | [5] 0.074 | [3] -0.156 | [4] 0.119

CCNL1 (UniProt Q9UK58)
inactive: [6] -0.188

CASK (UniProt O14936)
Sequence of UniProt O14936 (O14936 whole entry, looked up): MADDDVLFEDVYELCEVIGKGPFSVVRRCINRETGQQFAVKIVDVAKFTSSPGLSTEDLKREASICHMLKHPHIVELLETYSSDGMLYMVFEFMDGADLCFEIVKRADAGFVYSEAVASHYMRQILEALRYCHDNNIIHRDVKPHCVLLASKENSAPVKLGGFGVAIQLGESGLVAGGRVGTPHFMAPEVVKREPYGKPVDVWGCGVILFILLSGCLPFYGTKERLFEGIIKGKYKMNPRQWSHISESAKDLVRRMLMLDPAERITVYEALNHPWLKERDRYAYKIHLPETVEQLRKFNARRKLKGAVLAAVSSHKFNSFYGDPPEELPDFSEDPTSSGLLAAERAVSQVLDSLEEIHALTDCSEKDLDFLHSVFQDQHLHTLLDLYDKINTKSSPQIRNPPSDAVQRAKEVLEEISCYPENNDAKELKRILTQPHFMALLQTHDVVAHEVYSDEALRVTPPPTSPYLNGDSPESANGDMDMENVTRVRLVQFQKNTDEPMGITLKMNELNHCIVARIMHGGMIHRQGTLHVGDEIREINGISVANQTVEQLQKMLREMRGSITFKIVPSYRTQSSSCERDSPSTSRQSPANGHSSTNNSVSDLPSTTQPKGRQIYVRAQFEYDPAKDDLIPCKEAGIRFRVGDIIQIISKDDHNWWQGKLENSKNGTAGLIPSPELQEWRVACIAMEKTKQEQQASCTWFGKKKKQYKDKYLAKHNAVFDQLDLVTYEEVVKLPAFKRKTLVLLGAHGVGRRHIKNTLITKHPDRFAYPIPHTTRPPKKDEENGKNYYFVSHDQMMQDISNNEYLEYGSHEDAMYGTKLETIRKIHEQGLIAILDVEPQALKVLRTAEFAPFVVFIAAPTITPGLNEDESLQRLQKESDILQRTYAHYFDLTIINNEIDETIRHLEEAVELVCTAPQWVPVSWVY
active: [1] -0.483
inactive: IRAK-1-4 Inhibitor I 0.036 | [6] 0.177 | pinometostat 0.081

CD84 (UniProt Q9UIB8)
Sequence of UniProt Q9UIB8 (Q9UIB8 whole entry, looked up): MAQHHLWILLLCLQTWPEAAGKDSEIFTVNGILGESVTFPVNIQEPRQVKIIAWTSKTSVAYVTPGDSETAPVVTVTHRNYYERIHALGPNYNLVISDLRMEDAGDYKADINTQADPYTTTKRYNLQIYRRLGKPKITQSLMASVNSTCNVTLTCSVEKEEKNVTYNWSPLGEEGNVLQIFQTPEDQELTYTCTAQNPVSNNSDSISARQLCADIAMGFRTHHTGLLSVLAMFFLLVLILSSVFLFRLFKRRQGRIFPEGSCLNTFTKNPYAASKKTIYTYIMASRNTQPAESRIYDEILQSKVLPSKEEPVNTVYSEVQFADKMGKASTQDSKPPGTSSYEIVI
inactive: [1] -0.166 | [2] 0.068 | [6] 0.024 | [4] 0.233

CLASP2 (UniProt O75122)
inactive: IRAK-1-4 Inhibitor I 0.027 | [1] -0.852 | ralimetinib -0.067 | [6] 0.086 | [5] 0.161 | pinometostat 0.057 | [3] 0.116

CFAP47 (UniProt Q6ZTR5)
inactive: ibrutinib -0.109 | [1] 0.153 | [2] 0.006

CORO2A (UniProt Q92828)
inactive: ibrutinib -0.068 | [1] -0.022 | ralimetinib 0.019 | [6] -0.088 | [5] 0.21 | [3] 0.008 | [4] 0.01

CD68 (UniProt P34810)
inactive: ibrutinib 0.057
active: [6] -0.535

CAD (UniProt H7BZB3)
inactive: [1] -0.322

CCND3 (UniProt P30281)
Sequence of UniProt P30281 (P30281 whole entry, looked up): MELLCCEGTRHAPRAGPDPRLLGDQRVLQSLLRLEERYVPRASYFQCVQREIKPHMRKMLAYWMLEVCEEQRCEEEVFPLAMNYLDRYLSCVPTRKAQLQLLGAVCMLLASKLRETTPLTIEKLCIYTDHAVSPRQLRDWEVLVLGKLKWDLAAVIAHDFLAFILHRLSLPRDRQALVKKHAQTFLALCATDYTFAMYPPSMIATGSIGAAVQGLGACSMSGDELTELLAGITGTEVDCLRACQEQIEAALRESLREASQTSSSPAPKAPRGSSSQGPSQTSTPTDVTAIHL
inactive: ibrutinib -0.063 | [1] 0.078 | ralimetinib -0.076 | [2] 0 | [6] -0.303 | [5] 0.341 | [4] -0.088

CHPT1 (UniProt Q8WUD6)
inactive: [1] 0.023 | ralimetinib -0.132 | [2] 0.223 | [5] -0.002 | [3] 0.26 | [4] 0.044

CCNT2 (UniProt O60583)
inactive: ralimetinib 0.191 | [2] 0.059 | [5] 0.116 | [3] 0.011 | [4] -0.062
active: [1] -0.797

CSNK1A1 isoform 3 (UniProt P48729)
inactive: ibrutinib 0.029

CNN1 (UniProt P51911)
Sequence of UniProt P51911 (P51911 whole entry, looked up): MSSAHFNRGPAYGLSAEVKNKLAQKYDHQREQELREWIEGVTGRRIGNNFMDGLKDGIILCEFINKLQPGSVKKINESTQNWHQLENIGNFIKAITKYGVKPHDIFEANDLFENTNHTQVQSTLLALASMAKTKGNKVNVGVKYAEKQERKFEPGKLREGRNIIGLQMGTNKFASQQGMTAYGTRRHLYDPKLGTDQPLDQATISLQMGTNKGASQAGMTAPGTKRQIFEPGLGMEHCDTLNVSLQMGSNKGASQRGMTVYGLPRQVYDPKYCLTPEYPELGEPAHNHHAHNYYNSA
inactive: [1] -0.086 | [2] -0.071 | [3] 0.144 | [4] 0.145

CCDC187, A0A1W2PQX5
inactive: [1] -0.14 | ralimetinib -0.237 | [2] 0.201 | [5] 0.001 | [3] -0.11

CASP7 isoform 3 (UniProt P55210)
Sequence of UniProt P55210 (P55210 whole entry, looked up): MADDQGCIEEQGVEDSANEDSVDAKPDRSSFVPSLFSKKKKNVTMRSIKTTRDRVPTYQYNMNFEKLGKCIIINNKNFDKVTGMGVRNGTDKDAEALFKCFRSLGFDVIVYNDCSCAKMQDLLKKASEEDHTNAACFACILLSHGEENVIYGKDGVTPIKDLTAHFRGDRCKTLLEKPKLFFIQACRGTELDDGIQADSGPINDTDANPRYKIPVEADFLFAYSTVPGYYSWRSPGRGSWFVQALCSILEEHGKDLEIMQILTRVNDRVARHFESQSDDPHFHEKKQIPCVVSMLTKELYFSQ
inactive: ibrutinib -0.005 | [2] -0.003 | [6] 0.035 | [3] 0.064

CLN5 (UniProt O75503)
inactive: IRAK-1-4 Inhibitor I 0.023 | [1] -0.03 | [2] 0.001 | [6] -0.62 | pinometostat -0.062 | [3] -0.039 | [4] -0.028

CRMP1 isoform 2 (UniProt Q14194)
Sequence of UniProt Q14194 (Q14194 whole entry, looked up): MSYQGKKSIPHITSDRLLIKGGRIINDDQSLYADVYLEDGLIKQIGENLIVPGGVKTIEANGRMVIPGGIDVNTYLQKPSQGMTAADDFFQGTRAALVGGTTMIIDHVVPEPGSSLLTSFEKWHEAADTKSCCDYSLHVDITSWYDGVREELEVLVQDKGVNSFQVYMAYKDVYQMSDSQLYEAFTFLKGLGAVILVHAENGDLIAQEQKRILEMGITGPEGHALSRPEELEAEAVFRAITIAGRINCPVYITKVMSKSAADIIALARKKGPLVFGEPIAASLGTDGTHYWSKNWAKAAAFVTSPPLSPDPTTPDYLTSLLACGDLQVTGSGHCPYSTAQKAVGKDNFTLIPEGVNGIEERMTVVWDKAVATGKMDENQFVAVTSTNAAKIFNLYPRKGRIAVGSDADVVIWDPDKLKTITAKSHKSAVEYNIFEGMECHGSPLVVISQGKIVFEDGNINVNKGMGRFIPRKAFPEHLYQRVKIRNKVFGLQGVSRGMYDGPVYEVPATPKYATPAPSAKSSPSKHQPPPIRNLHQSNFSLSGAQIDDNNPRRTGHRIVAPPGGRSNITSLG
inactive: ibrutinib 0.038 | [1] -0.224 | [6] 0.124 | [3] 0.196 | [4] 0.181

CLINT1 (UniProt Q14677)
inactive: [1] 0.059 | [2] 0.221 | pinometostat 0.058 | [3] 0.099 | [4] -0.114
